# Laboratory results as given in PubChem BioAssay AID588855 (National Center for Advancing Translational Sciences (NCATS), 2011).
# Screen size: about 410,000 compounds; about 5,000 (1.2%) were called active. A call without a number means that no potency is given here. Another 13% or so got no clear call; they are omitted. Calls come from the whole dose curve; as a rule, active = well fitted inhibition curve with a large enough effect; inconclusive = small, poorly fitted or top-dose-only effect; inactive = no such curve, though single readings can be large or run the other way. For the sample, actives were picked, then their nearest neighbours and some compounds at random.
# Test: qHTS for Inhibitors of TGF-b; note: nearly all actives have a fitted effect of over 65% in size
# Conditions: HepG2 CAGA-GFP TGF-b/SMAD3 reporter, GFP fluorescence, 18 h, TGF-beta stimulated, 500 pg/mL final; series mostly up to 46.1 µM
# Summary of the method: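 TGF-beta reporter screen: HEPG2 CAGA-GFP, 1% FBS, 500 pg/mL TGF-beta final, 18 h; per-cell GFP summed per well; curves fitted and categorized by class.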
# Potency is the fitted concentration of half-maximal effect.
row,SMILES,Potency
1,CCOC(=O)C1CCN(C(=O)CSc2c3c(nc4ccc(Cl)cc24)CCCC3)CC1,15.8 µM (active)
2,Cc1ccc(-n2nnnc2CNC(=O)c2ccccc2C)cc1C,inactive
3,O=C(NCc1ccc(F)cc1)c1ccc2nc(N3CCCCC3)sc2c1,inactive
4,O=C(COC(=O)c1ccccc1OCCOc1ccccc1)Nc1cccc(Br)c1,inactive
5,COc1cc(C(=O)CCc2ccc3c(c2)OCO3)cc(OC)c1OC,inactive
6,CCOc1ccc(CCNC(=O)Cn2nc(CC)n3c(cc4sc(CC)cc43)c2=O)cc1OCC,inactive
7,COC(=O)c1ccc2nc(-c3ccc(Cl)cc3)c(Cc3cccc(F)c3)n2c1,inactive
8,Cc1cccc(NC(=O)Cn2c(=O)n(CCC(C)C)c(=O)c3cccnc32)c1,inactive
9,CCc1cnc2c(c1SCC(=O)N1CCC(C)CC1)c(=O)n(C)c(=O)n2C,inactive
10,Cc1cccc(-c2nnc(SC(C)C(=O)Nc3ccccc3)n2C)c1 (stereo not drawn),inactive
11,COc1ccc(OCCCn2c(C)nc3cc(C)c(C)cc32)cc1,inactive
12,CCOc1ccc(NC(=O)c2c(NC(=O)Cc3ccccc3)sc3c2CCC(C)C3)cc1 (stereo not drawn),inactive
13,Cc1cc(Nc2cccc(C(F)(F)F)c2)nc2ccc(NC(=O)c3ccc(=O)[nH]c3)cc12,inactive
14,O=C(NCCN1CCOCC1)c1cc(Sc2cccc(Cl)c2)nc2ccccc12,inactive
15,CCCCOc1ccc(CN2C(=O)C(=O)c3cc(Br)cc(C)c32)cc1OC,10 µM (active)
16,Cc1ccc(-c2cnc(C3CC3)o2)cc1S(=O)(=O)Nc1cccc(C)c1C,inactive
17,CC1(C(=O)Nc2cccc3c2CCCC3)CCN1C(=O)CCc1ccc(Cl)cc1Cl (stereo not drawn),12.6 µM (active)
18,CCOC(=O)c1ccccc1NC(=O)c1nn(-c2ccc(OC)c(Cl)c2)c(=O)c2c1c1ccccc1n2C,inactive
19,CCOC(=O)C1=C(c2ccccc2)N=C2SCC(=O)N2C1c1ccc(O)c(OC)c1 (stereo not drawn),inactive
20,C/C(=N\Nc1ccc(Cl)nn1)c1ccccc1O,1.26 µM (active)
21,COc1ccc(S(=O)(=O)c2c(Nc3cccc(Cl)c3)sc(C(=O)c3ccccc3)c2N)cc1,inactive
22,CCOc1ccc(NC(=O)CCc2c(C)nn(-c3ccc(N4CCCC4)nn3)c2C)cc1,inactive
23,CCOC(=O)c1c(C)oc2cc(Sc3ccccc3)c(O)c(O)c12,10 µM (active)
24,COc1ccccc1CNc1nc(Nc2ccccc2Cl)c2sccc2n1,inactive
25,Brc1ccc(C2=CC(c3ccco3)n3ncnc3N2)cc1 (stereo not drawn),inactive
26,Cc1ccn2c(-c3csc(Nc4ccc(C(=O)O)cc4)n3)c(C)nc2c1,inactive
27,Cc1ccc(C)c(N2CCN(c3ccc4cc(S(=O)(=O)N5CCC(C)CC5)ccc4n3)CC2)c1,inactive
28,O=C(Nc1ccccc1F)C(c1ccccc1)N1Cc2ccccc2C1=O (stereo not drawn),inactive
